High-throughput results deposited in PubChem BioAssay by National Center for Advancing Translational Sciences (NCATS).
Compounds with a hit are over-represented: about 12% of the library has one in this group of screens.
ALDH1A1 block: qHTS Assay for Inhibitors of Aldehyde Dehydrogenase 1 (ALDH1A1) | Purified ALDH1A1, NADH fluorescence, propionaldehyde substrate | Potency, µM (doses to about 75.3 µM), for the others: top-dose activity, negative = inhibition, most hits filed as inhibitors | 220,000 tested, 7.3% active; active = well fitted inhibition curve with a large enough effect, not every such curve was filed as active; inconclusive = small, poorly fitted or top-dose-only effect, or another doubt; inactive = no such curve, though single readings can be large or run the other way;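 also: plate controls were no enzyme wells and a reference inhibitor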
PLK1 PBD block: qHTS for Inhibitors of PLK1-PDB (polo-like kinase 1 - polo-box domain): Primary Screen. Serine/threonine-protein kinase PLK1 (Homo sapiens), P53350. Plk1 PBD binding of FITC phosphopeptide, fluorescence polarization. Potency, µM, inactives show max response, negative = inhibition, usual class: inhibitors. 360,000 tested, 2.8% active; also: series mostly up to about 57 µM; nearly all actives have a fitted effect of over 65% in size
Target sequence (P53350 whole entry, looked up, the tested form may be a part): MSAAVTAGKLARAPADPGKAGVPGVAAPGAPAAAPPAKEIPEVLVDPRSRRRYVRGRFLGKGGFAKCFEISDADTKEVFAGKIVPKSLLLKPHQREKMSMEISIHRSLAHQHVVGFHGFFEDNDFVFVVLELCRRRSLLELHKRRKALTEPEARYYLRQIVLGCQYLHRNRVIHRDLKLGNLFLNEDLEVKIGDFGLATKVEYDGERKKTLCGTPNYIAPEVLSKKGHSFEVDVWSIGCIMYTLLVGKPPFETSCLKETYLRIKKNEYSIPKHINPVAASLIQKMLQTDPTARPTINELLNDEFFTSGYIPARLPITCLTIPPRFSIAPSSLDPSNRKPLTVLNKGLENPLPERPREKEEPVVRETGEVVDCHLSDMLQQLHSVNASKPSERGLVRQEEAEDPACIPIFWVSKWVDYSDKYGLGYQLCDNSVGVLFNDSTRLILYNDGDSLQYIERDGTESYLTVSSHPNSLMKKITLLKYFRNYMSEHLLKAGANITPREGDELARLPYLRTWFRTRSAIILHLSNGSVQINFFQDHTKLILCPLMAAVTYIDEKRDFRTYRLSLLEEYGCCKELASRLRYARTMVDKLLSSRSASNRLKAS
Sfp inh: qHTS Assay for Inhibitors of Bacillus subtilis Sfp phosphopantetheinyl transferase (PPTase) | 310,000 tested, 3.5% active | Potency, µM, inactives show largest response in the series, negative = inhibition, usual class: inhibitors | 4'-phosphopantetheinyl transferase ffp (Bacillus subtilis), Q9F4F7 | Biochemical Sfp PPTase activity, qHTS;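 also: the enzyme is Sfp with the accession as filed and its product quenches rhodamine fluorescence; 0% = enzyme reaction without inhibitor and -100% = no enzyme wells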
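Fluorescence-quenching assay: 15 nM Sfp-PPTase preincubated 15 min at room temperature with compound, then 5 uM rhodamine-CoA and 12.5 uM BHQ-2-labelled YbbR peptide added. Fluorescence (ex 525/em 598 nm) read at start and after 30 min; difference gives rate.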
VP16 counter: VP16 counterscreen qHTS for inhibitors of ROR gamma transcriptional activity; Drosophila S2 Gal4-VP16 UAS-luciferase, luminescence, 20 h; 310,000 tested, 3.5% active; Potency, µM (highest dose often 53.6 µM), for the others: at the highest dose activity, negative = inhibition, actives largely listed as inhibitors; AID 2546, 2010;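 also: Gal4-VP16 expression switched on by copper sulfate through the metallothionein promoter; nearly all actives have a fitted effect of over 50% in size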
RORgamma inh: qHTS for inhibitors of ROR gamma transcriptional activity | 310,000 tested, 5.4% active | Nuclear receptor ROR-gamma (Mus musculus), P51450 | Drosophila S2 Gal4-RORgamma UAS-luciferase reporter, 20 h | Potency, µM (titrated, usually from 53.6 µM), for inactives: at the highest dose activity change, negative = inhibition, hits mostly inhibitors; also: nearly all actives have a fitted effect of over 60% in size
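Luminescence from a UAS-regulated Photinus luciferase reporter in stably transfected Drosophila Schneider cells is measured; decreased signal marks ROR gamma inhibition. Fusion expression is induced by 700 uM copper sulfate for 20 hr.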
An asterisk follows results filed as active; ? = inconclusive; . = no result shown; [ ] = another dose, or the depositor's remark. Unless noted, calls follow the shape of the dose curve; as a rule, active = well fitted curve in the direction sought with a large enough effect; inconclusive = small, poorly fitted or top-dose-only effect, or another doubt; inactive = no such curve, though single readings can be large; an effect the other way counts as inactive or inconclusive. Unless noted, % is scaled to controls: 0 for no effect and ±100 for the full control effect; potency is read from the fitted curve at half-maximal effect.

SMILES	ALDH1A1 block	PLK1 PBD block	Sfp inh	VP16 counter	RORgamma inh
Cc1ccc(OCC(=O)N/N=C/C=C/c2ccco2)cc1	?	?	35µM*	?	-4%
O=C(N/N=C/c1ccc(O)cc1)c1cncc(Br)c1	.	-11%	7%	-3%	-16%
Cc1cc(Br)ccc1OCCN1CCCC1	.	-12%	-25%	2%	-9%
CCn1ncc(C2=NOC(C(=O)Nc3ccc4c(c3)OCO4)C2)c1C (configuration not stated)	-8%	-9%	-4%	16µM*	14%
Cc1ccc(S(=O)(=O)NCC(=O)N(CCc2ccccc2)CC(=O)NCc2ccco2)cc1	28µM*	-7%	-19%	3%	4%[10 µM]
O=C(NCc1cc(C(F)(F)F)ccc1Cl)c1cccc2c1C(=O)c1ccc(N3CCC(Cc4ccccc4)CC3)cc1S2(=O)=O	.	24µM*	.	.	.
O=C(O)CSCC(=O)Nc1ccc(-c2nc3ccccc3s2)cc1	?	9.5µM*	?	-22%	?
CCOCC(=O)Nc1nnc(COCC)s1	?	?	4%	6%	-10%
O=C(COc1ccc(/C=N/NC(=O)c2ccccc2)cc1)Nc1ccc([N+](=O)[O-])cc1	6%	0%	7%	-10%	-7%
COc1ccc(N2C(=O)CC(N3CCN(Cc4ccc5c(c4)OCO5)CC3)C2=O)cc1 (configuration not stated)	28µM*	-15%	-16%	7%	-10%
O=C(COC(=O)c1nc(Cl)ccc1Cl)Nc1cccc(S(=O)(=O)N2CCOCC2)c1	.	-16%	.	.	.
Cc1ccc(SCCC(=O)N/N=C/c2ccccc2O)cc1	-8%	3%	2%	0.63µM*	0.63µM*
CCOc1ccc2[nH]c(=O)c(CN(Cc3ccco3)C(=O)c3cccc(F)c3)cc2c1	?	4%	-16%	-5%	-4%
O=CN1CCN(C(=S)NC(=O)c2ccc(Cl)cc2)CC1	.	-1%	8%	.	.
NC(=O)CCC(NC(=O)OCc1ccccc1)C(=O)OCC(=O)c1ccccc1 (configuration not stated)	.	-16%	.	.	.
COc1ccc(CC2(C)OC(c3ccccc3)=NN2C(C)=O)cc1 (configuration not stated)	?	0%	-6%	-1%	9%
Cc1cc(Cl)ccc1NC(=S)N1CCN(Cc2ccc3c(c2)OCO3)CC1	1%	3%	2%	?	?
CCOc1ccc(C(=O)NCc2ccc3c(c2)OCO3)cc1	.	4%	1%	2%	6%
O=C(O)c1ccc(/C=N/Nc2cccc(C(F)(F)F)c2)cc1	2%	?	10%	-15%	?
C/C(CCN1CCCc2nc(C)c(C)cc21)=N\OC[C@@H](O)COCc1ccco1	?	.	13%	4%[10 µM]	11%[10 µM]
Oc1c(N=NC(=S)Nc2ccccc2F)c2ccccc2n1Cc1ccc(F)cc1	16µM*	?	?	3.5µM*	2.8µM*
O=C(Nc1nncs1)c1c(F)c(F)c(F)c(F)c1F	18µM*	-20%	6%	-24%	?
C[C@@H]1CN([C@H](C)CO)C(=O)CCCn2nncc2CO[C@H]1CN(C)Cc1cccc(O)c1	.	-20%	.	.	.
Cc1nn(-c2ccccc2)c(Cl)c1/C=N/NC(=O)CNC(=O)c1ccccc1Cl	7.1µM*	-12%	-12%	3%	14%
Clc1ccccc1CN1CCC(Cc2ccccc2)CC1	?	2%	-23%	?	-36%
SMILES	ALDH1A1 block	PLK1 PBD block	Sfp inh	VP16 counter	RORgamma inh
Cc1ccc(-c2ccc(/C=N\NC(=O)C3C(=O)NCC3c3ccccc3)o2)cc1Cl (configuration not stated)	?	-5%	50µM*	20µM*	?
O=C(NC(NCc1ccccn1)(C(F)(F)F)C(F)(F)F)c1ccco1	9%	-4%	-5%	-15%	10µM*
CCN1CCN(Cc2ccc(NC(=O)c3ccc(C)c(NC(=O)c4ccc5n[nH]nc5c4)c3)cc2C(F)(F)F)CC1	.	-12%	-1%	3%	-24%
O=C(c1ccccc1)N1CCn2c1nc1ccccc12	0%	27µM*	2%	-10%	1%
Cc1cc(Nc2ccccc2)c2c([N+](=O)[O-])ccc(C)c2n1	6%	-14%	?	35µM*	?
O=C(NC(=S)Nc1ccc(N2CCOCC2)cc1)c1cccc(Cl)c1Cl	.	0%	9%	5µM*	3.2µM*
CCN1C(=O)/C(=C2/C=CC=CN2C)OC1=S	?	-19%	-17%	-3%	-17%
CCCOc1ccc(N2C(=O)CC(SCCN)C2=O)cc1 (configuration not stated)	0.22µM*	-17%	?	.	21%[0.365 µM]
O=c1cc(-c2ccc(O)cc2)oc2c1ccc1ccccc12	.	-1%	.	.	.
COc1cc(C(=O)Nc2ccc(S(=O)(=O)N3CCCCC3)cc2)ccc1OCC(=O)N1CCOCC1	.	2%	.	.	.
Cn1nnnc1SCC(=O)N1c2ccccc2CCc2ccccc21	-7%	-11%	7%	1%	1%
CCOC(=O)N1CCN(CCC(=O)c2ccc(Br)cc2)CC1	.	0.67µM*	50µM*	?	?
CCNS(=O)(=O)c1ccc(NC(=S)NCc2ccco2)cc1	22µM*	-18%	-37%	-11%	15%
CC1(C)O[C@@H]2O[C@H]([C@H](O)CO/N=C3/[C@H]4O[C@@H]4[C@@H](O)[C@H]4[C@H]3CCn3c(=O)n(-c5ccccc5)c(=O)n34)[C@@H](O)[C@@H]2O1	6%[13.5 µM]	.	15%	3%[10 µM]	19%[10 µM]
COc1ccc(OC)c(CN2CCN(C(=O)c3cccc(S(=O)(=O)N(C)c4ccccc4)c3)CC2)c1	.	-11%	.	.	.
COc1ccc(NC(=O)CN2CCN(c3ccc(F)cc3)CC2)cc1	.	30µM*	-3%	-1%	6%
COc1ccc(-n2c(=O)c(-c3cccs3)nc3cnc(Oc4ccccc4)nc32)cc1	70%	.	-27%	8%	-4%
O=C(CSc1nc2ccccc2c(=O)n1CCCN1CCOCC1)NC12CC3CC(CC(C3)C1)C2	?	4%	-17%	-16%	14µM*
Cc1cccc(NC(=S)N(C)C2CCCCC2)c1	-2%	-2%	6%	18µM*	11µM*
Cc1cc(C)cc(NC(=S)NCCSc2ccc(Cl)cc2)c1	9%	-15%	19%	5µM*	2.8µM*
N/C(Cc1ccc(Cl)cc1Cl)=N\OC(=O)c1ccccc1	9%	3%	11%	-2%	13µM*
